# Test results reported in paper PMC5540273 (PLoS ONE, 2017).
# Tested on: T1, YSK1
# T1 construct: gene STK25
# Details: concentration: 1 μM,replicates: in singlicate; n = 1
# 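Note: KINOMEscan kinase panel screen.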
row,Compound,%Inh
1,Cc1n[nH]c2ccc(-c3cc(OC[C@@H](N)Cc4ccccc4)cnc3-c3ccoc3)cc12.O=C(O)C(F)(F)F.O=C(O)C(F)(F)F [GSK507358],22%
2,Cl.Oc1cc(-c2nc(-c3ccccc3)[nH]c2-c2ccncc2)ccc1Cl [SB-386023],0%
3,CCn1c(-c2nonc2N)nc2c(C#CC(C)(C)O)nc(OCCN)cc21.Cl.Cl [GSK902056],0%
4,CCN(CC)CCOc1ccc(Nc2ncc3cc(-c4c(Cl)cccc4Cl)c(=O)n(C)c3n2)cc1 [SB-601273],37%
5,CC(C)Nc1cc(-c2ccc3c(N)n[nH]c3c2)nc(N)n1 [GSK2221681],14%
6,C=CC(=O)Nc1cc2c(Nc3ccc(F)c(Cl)c3)ncnc2cc1OCCCN1CCOCC1 [GW781483],0%
7,C[C@@H](Oc1cc(-c2cnn(C3CCNCC3)c2)cnc1N)c1c(Cl)ccc(F)c1Cl,0%
8,CN(C)CCOc1ccc(-c2cc(-c3c[nH]nc3-c3ccccn3)ccn2)cc1 [GW835314],0%
9,Cc1cc(C(=O)Nc2ccc(Oc3ccc4nc(NC(=O)C5CC5)cn4n3)cc2)nn1-c1ccccc1,1%
10,Cl.Cl.Nc1nc(-c2ccc3c(N)n[nH]c3c2)cc(N2CCCC(NC(=O)c3ccccc3)C2)n1 (stereo not drawn) [GSK2286775],22%
11,COc1ccc(C[C@@H](CN)NC(=O)c2cc(Br)c(-c3ccnc4[nH]ccc34)s2)cc1.Cl.Cl [GSK1389063],100%
12,Cc1cc2cn[nH]c2cc1-c1cccc2c(N)c(C(N)=O)nnc12,0%
